Consider twelve compounds from PubChem BioAssay.

Assay [1] deals with Human papillomavirus type 1a protein E7 (residues 44-93). The assay can be described thus: small molecules binding HPV E7 44-93 – biochemical, small-molecule microarray, residues 44-93, 635 nm fluorescence, primary screen (AID 1108).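 Further: E7 fragment applied at 1 µg/mL in TBST for 1 h at 4 C; score combines spot fluorescence with its signal to noise ratio.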 To be noted: fluorescence 635 nm, higher = more signal.
Assay [2] in a line: hepatitis C replication reporter changes, two-sided – Huh7 cells, luciferase reporter, HCV replication inhibitor project, primary screen (AID 1109).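 Further: huh7 hepatoma cells harbouring a luciferase neomycin HCV replicon reporter; luciferase luminescence as measure of HCV replicon replication; test concentration not given here.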 To be noted: Huh7 HCV replicon luciferase reporter, 48 h; higher = more signal. For orientation: In a reporter assay the amount or activity of a reporter protein is the signal.
The target in assay [3] is Left-right determination factor 2 (Homo sapiens) (UniProt O00292). The assay is described as follows: small molecules binding LEFTY2 protein – biochemical, small-molecule microarray, 635 nm fluorescence scan, primary screen (AID 1110). Conditions: higher = more signal.
Sequence of Left-right determination factor 2 (Homo sapiens) (O00292 whole entry, looked up): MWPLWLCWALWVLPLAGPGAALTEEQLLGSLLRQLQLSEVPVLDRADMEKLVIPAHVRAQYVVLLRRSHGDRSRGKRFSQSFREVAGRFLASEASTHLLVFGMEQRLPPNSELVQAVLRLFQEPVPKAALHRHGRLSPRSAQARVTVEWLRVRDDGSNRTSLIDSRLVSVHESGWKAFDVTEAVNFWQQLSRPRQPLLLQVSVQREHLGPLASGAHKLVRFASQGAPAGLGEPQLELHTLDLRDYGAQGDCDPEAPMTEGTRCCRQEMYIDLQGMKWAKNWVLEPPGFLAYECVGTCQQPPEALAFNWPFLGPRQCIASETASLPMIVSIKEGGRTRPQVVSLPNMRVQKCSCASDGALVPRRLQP
For assay [4], the target named is Calmodulin-1 (Homo sapiens) (UniProt P0DP23). The assay is described as follows: small molecules binding calmodulin-1 with EGTA – biochemical, small-molecule microarray, Cy5-labelled CALM1, profiling panel (AID 1111).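 Further: labelled calmodulin applied in Tris saline Tween buffer holding calcium plus EGTA and DTT.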 Conditions: Cy5-CALM1 binding fluorescence, higher = more signal.
Assay [5] has the same target. The assay can be described thus: small molecules binding Ca-loaded calmodulin-1 – biochemical, small-molecule microarray, Cy5-labelled CALM1, plus calcium, artefact control for SMM control-protein annotation, profiling panel (AID 1112).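 Further: score merges spot fluorescence with signal to noise from triplicate slides.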 To be noted: Cy5-CALM1 binding fluorescence, higher = more signal.
Assay [6] in a line: probe aWnt5a binding to arrayed compounds – biochemical, biotinylated probe, 635/667 nm fluorescence, primary screen (AID 1113).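 Further: score merges 667 nm fluorescence intensity with signal-to-noise per printed feature.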 Conditions: small-molecule microarray, higher = more signal.
Assay [7] in a line: probe aShh binding to arrayed compounds – biochemical, biotinylated probe, 635/667 nm fluorescence, primary screen (AID 1114).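 Further: probe is biotin-labelled aShh protein from a stem cell growth factor screen; measures binding of labelled protein to compounds printed on the slide; score merges feature fluorescence at 667 nm with signal-to-noise.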 Conditions: small-molecule microarray, higher = more signal.
Assay [8] can be described thus: probe aNog binding to arrayed compounds – biochemical, biotinylated probe, 635/667 nm fluorescence, primary screen (AID 1115).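 Further: probe is biotinylated aNog protein used at 0.15 µg/mL for 1 h at 4 C; z-score combines 667 nm fluorescence of each spot with its signal to noise.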 Conditions: small-molecule microarray, higher = more signal.
Assay [9] addresses Torsin-1A-interacting protein 1 (Homo sapiens) (UniProt Q5JTV8). The assay can be described thus: compound microarray binding of lysate hLAP1 – cell lysate, small-molecule microarray, COS7 lysate, 635/667 nm fluorescence, primary screen (AID 1116). Conditions: 635 nm fluorescence, higher = more signal.
In assay [10] the target is Alpha-bungarotoxin (Bungarus multicinctus) (UniProt P60615). The assay is described as follows: compounds binding labelled alpha-BTX control protein – biochemical, small-molecule microarray, Alexa647 label, 635/667 nm fluorescence, artefact control for SMM control protein annotation, profiling panel (AID 1117). Conditions: alpha-BTX-A647 binding fluorescence, higher = more signal.
Sequence of Alpha-bungarotoxin (Bungarus multicinctus) (P60615 whole entry, looked up): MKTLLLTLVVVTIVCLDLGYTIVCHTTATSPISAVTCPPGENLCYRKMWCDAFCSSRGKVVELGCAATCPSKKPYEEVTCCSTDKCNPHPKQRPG

Sequence of Torsin-1A-interacting protein 1 (Homo sapiens) (Q5JTV8 whole entry, looked up): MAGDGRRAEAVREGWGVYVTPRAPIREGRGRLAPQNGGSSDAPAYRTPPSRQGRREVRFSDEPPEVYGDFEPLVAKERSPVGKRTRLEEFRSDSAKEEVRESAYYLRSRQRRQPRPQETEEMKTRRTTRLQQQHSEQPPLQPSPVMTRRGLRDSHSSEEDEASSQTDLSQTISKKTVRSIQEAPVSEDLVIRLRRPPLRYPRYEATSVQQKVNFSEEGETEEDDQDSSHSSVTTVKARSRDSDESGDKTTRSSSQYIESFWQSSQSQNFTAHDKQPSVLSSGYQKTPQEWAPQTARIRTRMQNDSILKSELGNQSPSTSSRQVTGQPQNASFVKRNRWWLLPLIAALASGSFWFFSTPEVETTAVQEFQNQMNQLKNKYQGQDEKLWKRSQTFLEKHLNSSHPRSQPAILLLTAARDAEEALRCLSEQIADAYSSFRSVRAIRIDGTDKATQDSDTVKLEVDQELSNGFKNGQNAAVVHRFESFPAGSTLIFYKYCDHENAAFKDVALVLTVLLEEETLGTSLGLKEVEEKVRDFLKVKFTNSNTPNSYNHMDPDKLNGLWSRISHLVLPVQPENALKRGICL

Regarding `COC(=O)[C@H](C)NC(=O)CCC1CC(OC(=O)NCc2cccc3ccccc23)CC2(CCCC(COC(=O)NCC(c3ccccc3)c3ccccc3)O2)O1` (stereo not given in full), the composite z-score in [1] is 1.32; in [3], 0.889; in assay [4], -0.0132; in assay [5] it was -0.265; in assay [6], -0.0185; in assay [7], -0.273. The composite z-score in assay [8] is -0.0157; in assay [9], 0.345; in assay [10] it was 0.0226. In assay [2], this compound came in with a z-score of -0.977.

With `O=C1C[C@@H](O)[C@@H](O)[C@@H]2[C@@H]3C(=O)N(C[C@@H]4CCCO4)C(=O)[C@@H]3CC[C@H]12`, the composite z-score is 0.265 in [1]; 0.903 in assay [3]; 0.0222 in [4]; -0.522 in [5]; -0.0478 in assay [6]; -0.0337 in assay [7]. Besides, the composite z-score in assay [8] was 0.0309; in [9] it was 0.224; in assay [10], 0.384. For the same compound, the z-score in assay [2] is 0.624.

As for `COC(=O)CC=C[C@@H](C)[C@@H](C=NO[C@H](C)c1cn([C@@H]2COC[C@H]2O)nn1)NS(=O)(=O)c1ccc(C)cc1`, the composite z-score in [1] is -0.12; in assay [3], 0.722; in [4], -0.0535; in assay [5] it was -0.646; in [6], -0.144; in assay [7], -0.237. For the same compound, the composite z-score in assay [8] is -0.246; in assay [9], 0.0982; in assay [10], -0.361. This compound also displayed a z-score in assay [2] of -0.483.

With `COC(=O)[C@@H]1CC[C@@H](C)[C@H](c2ccc(Br)cc2)N1`, the composite z-score in [1] is -1.2; in [3], 0.445; in assay [4], -0.227; in [5] it was -0.0163; in assay [6], -0.136; in assay [7], -0.226. In addition, the composite z-score was -0.247 in assay [8], -0.0359 in assay [9] and -0.309 in assay [10]. The compound further came in with a z-score in [2] of -0.198.

With `COc1ccc(O[C@@H]2[C@H](O)CO[C@H]2C=Cc2ccccc2)cc1`, the composite z-score in assay [1] was -0.206; in [3] it was -0.547; in [4] it was -0.248; in assay [5], -0.246; in assay [6], -0.0685; in assay [7], -0.283. The composite z-score in assay [8] was 0.0308; in [9], -0.395; in assay [10], -0.527. Further, the z-score in assay [2] worked out at 0.388.

As to `CO[C@H]1COC(=O)CC=C[C@H](C)[C@@H](OC)COC(=O)[C@@H](C)NC(=O)CC=C[C@@H]1C`, the composite z-score in [1] was -2.13; in [3], 0.962; in assay [4], -0.857; in [5], -1.55; in assay [6] it was -0.119; in assay [7], -0.367. Besides, the results for the composite z-score in [8], in assay [9] and in assay [10] were -0.274, 0.12 and -0.352, respectively. In addition, the z-score in [2] is -1.42.

For `C[C@@H]1NC(=O)[C@@H](C)COC(=O)[C@H](C)NC(=O)[C@@H](C)COC1=O`, the composite z-score is 1.08 in [1]; 0.737 in [3]; -0.152 in assay [4]; -0.521 in [5]; -0.12 in [6]; -0.243 in assay [7]. Besides, the figures for the composite z-score in [8], in assay [9] and in assay [10] were 0.0209, -0.143 and 0.144, respectively. This compound yielded a z-score in assay [2] of 0.0151.

On to `COc1ccc(O[C@H]2C=C[C@@H](c3ccccc3)O[C@@H]2COC(=O)CCC(C)=NO[C@@H]2O[C@H](COC(C)=O)[C@@H](OC(C)=O)[C@H](OC(C)=O)[C@H]2OC(C)=O)cc1`, for which the composite z-score in [1] is 1.29; in assay [3], 0.511; in assay [4], -0.126; in [5], -0.643; in assay [6], -0.0944; in [7], -0.206. Also, the composite z-score is -0.53 in assay [8], 0.38 in [9] and 0.731 in assay [10]. In addition, the z-score in [2] was -1.88.

As to `CCOC(=O)NN=C1C[C@@H](O)[C@@H](O)[C@@H]2[C@@H]3C(=O)N(c4ccc(F)cc4F)C(=O)[C@@H]3CC[C@@H]12`, the composite z-score in [1] is 0.687; in assay [3], 0.292; in assay [4] it was -0.167; in [5], -0.205; in [6] it was -0.0087; in [7] it was -0.108. The composite z-score is -0.213 in [8], 0.196 in assay [9] and -0.234 in assay [10]. This compound had a z-score in assay [2] of 0.0324.

Take `O=C(NN=C1C[C@@H](O)[C@@H](O)[C@@H]2[C@@H]3C(=O)N(C4CCCCC4)C(=O)[C@@H]3CC[C@H]12)OCc1ccccc1`: the composite z-score in [1] was -0.342; in [3] it was 0.393; in assay [4], -0.202; in [5], 0.454; in assay [6], -0.0051; in [7], -0.542. The composite z-score was 0.0014 in [8], 0.26 in assay [9] and 0.273 in assay [10]. Also, the z-score in assay [2] was -2.03.

Take `CCN1C(=O)[C@H]2[C@H]3[C@H](O)[C@H](O)CC(=NO[C@@H](C)c4cn([C@H](CO)Cc5ccccc5)nn4)[C@@H]3CC[C@H]2C1=O`: the composite z-score is 0.696 in assay [1]; 0.636 in assay [3]; 0.711 in assay [4]; -0.209 in assay [5]; -0.0403 in assay [6]; -0.206 in assay [7]. Moreover, the composite z-score in assay [8] is 0.111; in assay [9], -0.117; in assay [10] it was 0.889. In assay [2], this compound came in with a z-score of -0.262.

For `CC(C)(C)N1C(=O)[C@H]2[C@H]3[C@H](O)[C@H](O)CC(=NOCc4ccccc4)[C@H]3CC[C@H]2C1=O`, the composite z-score in assay [1] was -0.397; in [3], -0.0786; in [4] it was 0.157; in assay [5] it was -0.272; in assay [6], -0.0125; in [7], -0.154. Also, the figures for the composite z-score in assay [8], in [9] and in assay [10] were 0.299, 0.185 and 1.28, respectively. The same compound came in with a z-score in assay [2] of 0.561.
